Data from article PMC4336329 (PLoS ONE, 2015).
Hit rate of the full screen: of about 310,000 compounds, about 14,000 (4.5%) showed an effect of 50% or more. Effects have a minus sign here. This is one part of a sample in which strong results are shown more often than they occur.

Each compound was assayed against human ether-à-go-go-related gene (hERG) potassium channel (human, UniProt Q12809) (assay: primary screen, population patch clamp on CHO cells stably expressing hERG; higher = less effect of the substance).
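Further: peak tail current of the secondary pulse compared with the same well before compound.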

human ether-à-go-go-related gene (hERG) potassium channel, sequence (Q12809 whole entry, looked up): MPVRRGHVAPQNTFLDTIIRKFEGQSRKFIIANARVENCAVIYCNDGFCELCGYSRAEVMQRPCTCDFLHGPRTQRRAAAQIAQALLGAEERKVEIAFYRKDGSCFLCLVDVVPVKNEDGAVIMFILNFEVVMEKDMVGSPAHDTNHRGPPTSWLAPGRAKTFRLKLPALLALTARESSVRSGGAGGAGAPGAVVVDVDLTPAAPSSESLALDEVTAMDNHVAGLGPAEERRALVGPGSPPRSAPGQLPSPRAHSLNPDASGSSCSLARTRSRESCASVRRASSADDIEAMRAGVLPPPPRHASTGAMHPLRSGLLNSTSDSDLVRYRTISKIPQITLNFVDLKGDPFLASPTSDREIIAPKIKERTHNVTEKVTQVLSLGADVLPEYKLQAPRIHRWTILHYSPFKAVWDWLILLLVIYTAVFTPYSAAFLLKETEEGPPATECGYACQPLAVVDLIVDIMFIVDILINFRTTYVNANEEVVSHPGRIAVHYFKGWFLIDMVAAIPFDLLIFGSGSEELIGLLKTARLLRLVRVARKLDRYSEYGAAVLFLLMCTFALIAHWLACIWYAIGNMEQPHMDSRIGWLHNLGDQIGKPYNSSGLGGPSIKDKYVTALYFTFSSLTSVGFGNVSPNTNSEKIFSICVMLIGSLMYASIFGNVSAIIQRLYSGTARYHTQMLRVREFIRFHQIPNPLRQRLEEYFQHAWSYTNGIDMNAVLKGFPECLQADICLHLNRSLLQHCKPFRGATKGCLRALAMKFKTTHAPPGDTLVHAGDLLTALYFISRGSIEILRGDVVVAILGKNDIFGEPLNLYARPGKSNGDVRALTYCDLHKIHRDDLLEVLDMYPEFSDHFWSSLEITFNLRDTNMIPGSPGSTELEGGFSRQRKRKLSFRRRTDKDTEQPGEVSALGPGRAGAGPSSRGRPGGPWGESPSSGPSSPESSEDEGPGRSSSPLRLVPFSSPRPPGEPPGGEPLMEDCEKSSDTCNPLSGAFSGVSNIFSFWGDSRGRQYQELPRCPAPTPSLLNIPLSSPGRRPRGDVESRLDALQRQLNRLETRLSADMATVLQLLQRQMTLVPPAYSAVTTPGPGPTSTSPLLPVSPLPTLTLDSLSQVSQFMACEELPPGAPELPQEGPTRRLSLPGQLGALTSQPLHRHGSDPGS

SMILES	hERG current change (%, negative = inhibition) at 10uM [%]
O=C(N/N=C/c1ccco1)C1CC1c1ccccc1 (centres unmarked)	-4.18
CN(C)c1nc(OCCNC(=O)Nc2ccccc2)nc(N2CCCCC2)n1	0.123
CCOC(=O)c1[nH]c(C)c(C(=O)N2CCc3c([nH]c4ccccc34)C2c2ccccn2)c1C (centres unmarked)	-0.347
CC1CCN(CCCNC(=O)Cn2ncc3c([nH]c4ccccc43)c2=O)CC1	9.35
Cc1ccc(C(=O)c2c3ccccc3[n+]([O-])n2CCC(N)=O)cc1	-5.98
Cl.Oc1ccc2c3c1O[C@H]1c4[nH]c5ccccc5c4C[C@@]4(O)[C@@H](C2)N(CC2CC2)CC[C@]314	-63
O=C(Cc1ccccc1[N+](=O)[O-])NCc1ccc(Cl)cc1	5.25
Cc1cc(=O)n(C)c(=O)n1CCCCOc1cccc([N+](=O)[O-])c1	-14.5
CCc1cc(CNC(=O)c2ccc(OC3CCN(CCc4ccccc4)CC3)cc2)on1	-75.5
Br.CC(C)(C)C(=O)CN1C2=NCCCN2c2ccccc21	-75.8
CCOc1ccc(NC(=O)CN2CCCC2c2cccs2)cc1S(=O)(=O)N1CCCCC1 (centres unmarked)	-11.8
CC1=Nc2ccccc2N=C(NC(=O)CSC(=S)N2CCN(C)CC2)C1c1ccccc1 (centres unmarked)	-24.2
COc1ccc(NC(=S)Nc2ccccn2)cc1	13.5
O=C(CN1CCN(c2ccc(C(F)(F)F)cn2)CC1)NCc1ccc2c(c1)OCO2	-65.3
COCCCNC(=O)CNC(=S)N(Cc1ccccc1)Cc1cccnc1	-9.77
Cc1ccc(NC(=O)c2cc(NC(=O)c3ccco3)ccc2N2CCCCC2)cc1	13
CCOC(=O)C1(Cc2ccccc2)CCCN(C(=O)c2cn[nH]c2)C1 (centres unmarked)	13.4
C[C@@H](CSc1ccc(Br)cc1)CN1CC[C@H](O)CCC1=O	-12
Oc1ccc(Cl)cc1Nc1nc(NCC2CCCO2)c2ccccc2n1 (centres unmarked)	23
O=C(CN1CCN(Cc2ccc(Cl)cc2)CC1)N/N=C/c1ccncc1	-80.1

SMILES	hERG current change (%, negative = inhibition) at 10uM [%]
O=C(CCc1cn2ccccc2n1)NC1CCCc2c1cnn2-c1ccccc1F (centres unmarked)	0.178
O=C(Nc1cccc(Cl)c1)Nc1cnccn1	29.1
COc1ccc(NC(=O)Cn2c(=O)cnc3ccccc32)cc1S(=O)(=O)N1CCCCC1	-10.9
Cc1cc(N2CCN(c3ccccc3)CC2)nc(-n2nc(C)cc2C)n1	-63.2
N#Cc1ccc(-c2ccc3c(c2)OCO3)nc1SCC(=O)OCc1ccccc1	9.22
CCOc1ccc(C(=O)N2CCCC2)cc1	5.24
Cn1c(COc2ccc([N+](=O)[O-])cc2)nnc1SCC(N)=O	1.54
O=C(NC(Cc1ccccc1)c1ccc2c(c1)OCCCO2)c1ccc(F)cc1 (centres unmarked)	8.05
COc1ccccc1-c1c(C)nn2c(N3CCCCCC3)cc(C)nc12	-8.02
COC(=O)C(=O)/C=C(\O)c1c(C)cc(C)cc1C	14.9
CCC(=O)N=c1sc2c(OC)ccc(OC)c2n1C	11
Cc1cccc(C(=O)NCCNC(=O)c2cccnc2)c1	18.6
COc1cccc(-n2c(SCC(=O)NC(C)(C)C)nnc2-c2ccoc2C)c1	-64.5
Cc1ccccc1C(=O)NNC(=O)C1CC(=O)N(Cc2ccccc2)C1 (centres unmarked)	2.19
NC(=O)C1CCN(C(=O)c2ccc3c(=O)n(Cc4ccco4)c(SCC(=O)c4ccccc4)nc3c2)CC1	6.75
COc1ccc2c(N)c(C(=O)NN)[nH]c2c1	2.16
CCOc1cccc(CN2CCC(n3nccc3NC(=O)C3CC3)CC2)c1O	-64.2
O=C(NC1Cc2ccccc2C1)c1cc(COc2ccc(F)cc2Cl)on1	13.3
CCN1CCCC1CNC(=O)c1cc2c(-c3cccc(OC)c3)nn(C)c2s1 (centres unmarked)	-46.3
CS(=O)(=O)c1ccccc1C(=O)NC1CCCc2ccccc21 (centres unmarked)	66.1

SMILES	hERG current change (%, negative = inhibition) at 10uM [%]
Cc1cc(C)c(C#N)c(Nc2cccc(Br)c2)n1	12.5
CCc1ccc(-c2nc(CN3CCC(C(=O)N4CCN(c5ccccc5)CC4)CC3)c(C)o2)cc1	-71.3
NC(=O)c1cn(-c2ccccc2)nc1-c1cccnc1	-1.67
COc1c(Cl)cc(Cl)cc1C(=O)Nc1ccccc1N1CCN(C(C)=O)CC1	3.01
Cc1ccc(C)c(-n2c(=O)c(C#N)cc3c(=O)n4ccccc4nc32)c1	30.5
CCOc1ccc(N(CC(=O)NCc2ccccc2)S(C)(=O)=O)cc1	-10.9
Cc1oc(-c2ccccc2F)nc1CS(=O)(=O)CC(=O)NCc1ccco1	-27.3
CN(c1ccccc1C(=O)Nc1cccc([N+](=O)[O-])c1)S(C)(=O)=O	-20
CC(=O)NC1CC2CCCC(C1)N2C(=O)Nc1ccc(Cl)c(C(F)(F)F)c1 (centres unmarked)	-3.34
O=C(c1cc(-c2ccc(O)cc2)on1)N1CCN(c2ccc(F)cc2)CC1	-23.6
COCCN=C1N[C@@H](c2ccccc2)C(C(=O)OC)=C(C)N1Cc1ccccc1	-16.8
COc1ccc(CC(=O)N2CCC(Nc3nc4ccccc4n3Cc3ccc(F)cc3)CC2)cc1	-71.7
CC(C)(C)OC(=O)N1CCC(c2c(C(=O)N3CCN(C4CCCCC4)CC3)cnn2-c2ccc(F)cc2)CC1	-55.5
CCN(C(=O)COC(=O)c1cc([N+](=O)[O-])ccc1N1CCOCC1)c1ccccc1	-34.3
O=C(C1=C[C@H](c2ccccc2)C[C@H](OCc2ccc(CO)cc2)O1)N1CCN(Cc2ccc3c(c2)OCO3)CC1	-39.5
CC(O)CNc1nc2c(c(=O)n(Cc3ccc(Br)cc3)c(=O)n2C)n1C (centres unmarked)	-12.6
Cc1ccc(NC(=O)C2CCCN(c3ncnc4c3nc3n4CCCCC3)C2)cc1Cl (centres unmarked)	-6.39
COc1ccccc1C(=O)NNC(=O)c1nn(Cc2ccccc2)c(=O)c2ccccc12	-14
COc1ccc(CCN2C(=O)CC(N3CCN(C/C=C/c4ccccc4)CC3)C2=O)cc1OC (centres unmarked)	-43.9
